PubChem BioAssay (Tox21)
Records with an inconclusive call do not appear. Active and inactive are the calls of the source. Unless noted, the call rests on the fitted dose curve; in most records, active means well fitted curve in the direction sought with a large enough effect in the repeat runs; inconclusive means weak or mixed curves; inactive means flat fitted curve, though single readings scatter.

What was measured:
[1] = qHTS assay to test for compound auto fluorescence at 535 nm (green) in HEK293 cells (AID 720680); conditions: green autofluorescence 485/535 nm; series mostly up to 91.3 µM
[2] = qHTS assay to test for compound auto fluorescence at 460 nm (blue) in HEK293 cell free culture (AID 720681); conditions: cell-free medium, autofluorescence 405/460 nm (blue); series mostly up to 91.3 µM
How it was run: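 Blue fluorescence (Ex 405/Em 460 nm, triamterene-equivalent) was read immediately after pin transfer of compound or DMSO into medium (DMEM, 10% FBS) without cells.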

[3] = qHTS assay to test for compound auto fluorescence at 535 nm (green) in HEK293 cell free culture (AID 720682); conditions: cell-free medium, green autofluorescence 485/535 nm; series mostly up to 91.3 µM
How it was run: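 Fluorescein serves as the green reference fluorophore; each compound's intrinsic emission at 535 nm (excitation 485 nm) is reported as an equivalent amount of that dye, measured in serum-containing DMEM without cells.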

[4] = qHTS assay to test for compound auto fluorescence at 590 nm (red) in HEK293 cell free culture (AID 720683); conditions: cell-free medium autofluorescence, Ex540/Em590 red; series mostly up to 91.3 µM
How it was run: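 Red-channel autofluorescence of compounds in culture medium (DMEM, 10% FBS), no cells, measured at 540/590 nm. Rose Bengal sodium is the reference fluorophore for equivalence.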

[5] = qHTS assay to test for compound auto fluorescence at 590 nm (red) in HepG2 cell free culture (AID 720684); conditions: cell-free medium autofluorescence, red 540/590 nm; series mostly up to 91.3 µM
How it was run: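 Steps: dispense MEM/10% FBS medium, no cells; pin compound or DMSO vehicle; read red channel, Ex/Em 540/590 nm. Output given as Rose Bengal sodium equivalents.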

[6] = qHTS assay to test for compound auto fluorescence at 460 nm (blue) in HepG2 cell free culture (AID 720685); conditions: Cell-free culture medium, blue autofluorescence 405/460 nm; series mostly up to 91.3 µM
How it was run: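 Compound (23 nL) or DMSO pinned into cell-free MEM with 10% FBS; blue fluorescence read at 405/460 nm excitation/emission, expressed as auto-fluorescence equivalency to triamterene.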

[7] = qHTS assay to test for compound auto fluorescence at 535 nm (green) in HepG2 cell free culture (AID 720686); conditions: Cell-free medium, green autofluorescence 485/535 nm; series mostly up to 91.3 µM
[8] = qHTS assay to test for compound auto fluorescence at 460 nm (blue) in HepG2 cells (AID 720687); conditions: autofluorescence 405/460 nm, 1 h; series mostly up to 91.3 µM
How it was run: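 Blue-channel autofluorescence (Ex/Em 405/460 nm, triamterene-equivalent) was measured after 1 hr compound exposure at 37 C, 5% CO2. Cells were HepG2, plated overnight at 37 C in MEM plus 10% FBS.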

[9] = target: Glucocorticoid receptor (Homo sapiens) (UniProt P04150); experiment: qHTS assay to identify small molecule agonists of the glucocorticoid receptor (GR) signaling pathway (AID 720691; active means well fitted activation curve with a large enough effect in the signal ratio in the repeat runs, not every such curve was filed as active; the % refers to the signal ratio); conditions: GR-bla HeLa, beta-lactamase reporter ratio, 18 h; series mostly up to 62.4 µM
How it was run: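 Beta-lactamase reporter activity, read as fluorescence intensity, was measured in GR-bla HeLa cells exposed to compounds for 18 h at 37 C and then loaded with LiveBLAzer B/G FRET substrate for 2 h at room temperature.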

[10] = target: Glucocorticoid receptor (Homo sapiens) (UniProt P04150); experiment: qHTS assay to identify small molecule antagonists of the glucocorticoid receptor (GR) signaling pathway (AID 720692; active means well fitted inhibition curve with a large enough effect in the signal ratio in the repeat runs, not every such curve was filed as active; the % refers to the signal ratio); conditions: GR-bla HeLa, beta-lactamase FRET ratio, dexamethasone-stimulated, 18 h; series mostly up to 58.5 µM
How it was run: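 Fluorescence from cleaved LiveBLAzer B/G FRET substrate reports GRE-driven beta-lactamase in HeLa cells; compounds are tested against 5 nM dexamethasone (final) over 18 h at 37 C, substrate incubation 2 h at room temperature.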

Measured: Potency

Glucocorticoid receptor (Homo sapiens), sequence (P04150 whole entry, looked up): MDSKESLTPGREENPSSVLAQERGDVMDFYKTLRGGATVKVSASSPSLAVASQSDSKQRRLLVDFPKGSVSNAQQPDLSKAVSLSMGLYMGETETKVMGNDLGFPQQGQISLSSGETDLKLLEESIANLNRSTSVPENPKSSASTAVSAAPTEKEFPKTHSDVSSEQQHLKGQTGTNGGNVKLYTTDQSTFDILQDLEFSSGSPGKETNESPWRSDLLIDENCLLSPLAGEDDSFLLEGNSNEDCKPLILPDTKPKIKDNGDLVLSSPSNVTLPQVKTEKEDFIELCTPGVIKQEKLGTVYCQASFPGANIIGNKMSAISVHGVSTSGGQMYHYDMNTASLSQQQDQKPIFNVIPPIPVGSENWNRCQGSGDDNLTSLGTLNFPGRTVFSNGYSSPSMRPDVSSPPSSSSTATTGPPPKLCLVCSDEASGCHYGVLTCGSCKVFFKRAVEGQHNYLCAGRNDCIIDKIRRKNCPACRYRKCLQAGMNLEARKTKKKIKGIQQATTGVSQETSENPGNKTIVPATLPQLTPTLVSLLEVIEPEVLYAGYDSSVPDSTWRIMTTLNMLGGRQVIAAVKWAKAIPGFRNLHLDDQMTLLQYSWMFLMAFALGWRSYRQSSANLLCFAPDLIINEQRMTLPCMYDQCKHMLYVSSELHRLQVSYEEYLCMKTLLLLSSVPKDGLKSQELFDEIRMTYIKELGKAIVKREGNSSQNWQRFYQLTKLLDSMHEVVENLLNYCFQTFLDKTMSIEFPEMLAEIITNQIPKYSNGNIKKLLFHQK

CO[C@H]1C=CO[C@@]2(C)Oc3c(C)c(O)c4c(O)c(c(/C=N/N5CCN(C)CC5)c(O)c4c3C2=O)NC(=O)/C(C)=C\C=C[C@H](C)[C@H](O)[C@@H](C)[C@@H](O)[C@@H](C)[C@H](OC(C)=O)[C@@H]1C
not listed: [9] | [10]
inactive: all other assays above

C=C(C)C(N)=O
not listed: [9] | [10]
inactive: all other assays above

COC(=O)C1CCC(C(=O)OC)CC1 (configuration not stated)
not listed: [9] | [10]
inactive: all other assays above

O=C(O)Cc1cccc2ccccc12
not listed: [9] | [10]
inactive: all other assays above

NC(=O)N1c2ccccc2C=Cc2ccccc21
not listed: [9] | [10]
inactive: all other assays above

CC(C)CC(C)CC(O)CC(C)C (configuration not stated)
not listed: [9] | [10]
inactive: all other assays above

CCCCCCCCOc1ccc(C(=O)c2ccccc2)c(O)c1
not listed: [9] | [10]
inactive: all other assays above

Nc1cccc(N)c1
not listed: [9] | [10]
inactive: all other assays above

C[C@]12CC[C@@H]3c4ccc(O)cc4CC[C@H]3[C@@H]1CCC2=O
not listed: [9] | [10]
inactive: all other assays above

Cc1cccc(C)c1O
not listed: [9] | [10]
inactive: all other assays above

C[C@]12C=CC(=O)C=C1CC[C@@H]1[C@@H]2C(=O)C[C@@]2(C)[C@H]1CC[C@]2(O)C(=O)CO
not listed: [9] | [10]
inactive: all other assays above

CN(C)C=O
not listed: [9] | [10]
inactive: all other assays above

CC(=O)OC/C=C(C)/C=C/C=C(C)/C=C/C1=C(C)CCCC1(C)C
not listed: [9] | [10]
inactive: all other assays above

COCCOCCOC
not listed: [9] | [10]
inactive: all other assays above

CCN(CC)CCOC(=O)c1ccc(N)cc1
not listed: [9] | [10]
inactive: all other assays above

O=C1CCCCCN1
not listed: [9] | [10]
inactive: all other assays above

CCn1cc(C(=O)O)c(=O)c2ccc(C)nc21
not listed: [9] | [10]
inactive: all other assays above

COc1ccccc1NC(=O)CC(C)=O
not listed: [9] | [10]
inactive: all other assays above

CC1(C)O[C@@H]2[C@@H](CO[C@@]3(COS(N)(=O)=O)OC(C)(C)O[C@@H]23)O1
not listed: [9] | [10]
inactive: all other assays above

Nc1ccc(N=Nc2ccccc2)c(N)n1
not listed: [9] | [10]
inactive: all other assays above

C=CC(=O)NC(C)(C)CS(=O)(=O)O
not listed: [9] | [10]
inactive: all other assays above

COc1cc(O)c(C(=O)c2ccccc2)cc1S(=O)(=O)O
not listed: [9] | [10]
inactive: all other assays above

COc1cc2c(c(OC)c1OC)-c1ccc(OC)c(=O)cc1[C@@H](NC(C)=O)CC2
not listed: [9] | [10]
inactive: all other assays above

C#C[C@]1(O)CC[C@H]2[C@@H]3CCC4=CC(=O)CC[C@@H]4[C@H]3CC[C@@]21CC
not listed: [9] | [10]
inactive: all other assays above

C/C=C/c1ccc(O)c(OC)c1
not listed: [9] | [10]
inactive: all other assays above

OC[C@@H](O)[C@@H](O)[C@H](O)[C@H](O)CO
not listed: [9] | [10]
inactive: all other assays above

Cc1cccc2ccccc12
not listed: [9] | [10]
inactive: all other assays above

O=[N+]([O-])c1ccc(O)cc1
not listed: [9] | [10]
inactive: all other assays above

O=c1c(-c2ccc(O)cc2)coc2cc(O)cc(O)c12
not listed: [9] | [10]
inactive: all other assays above

COc1cc(C=O)ccc1O
not listed: [9] | [10]
inactive: all other assays above

Oc1cccc(O)c1
inactive: all assays above

CC(C)(C)CC(C)(C)c1ccc(O)c(-n2nc3ccccc3n2)c1
inactive: all assays above

CC(C)(C)NCC(O)c1ccc(O)c(CO)c1 (configuration not stated)
inactive: all assays above

CCCCOC(=O)CCCCCCCCC(=O)OCCCC
inactive: all assays above

C=CCOC(=O)CC(C)C
inactive: all assays above

CC(O)COc1ccccc1 (configuration not stated)
inactive: all assays above

COCC(C)N (configuration not stated)
inactive: all assays above

Cc1c(N(C)CS(=O)(=O)O)c(=O)n(-c2ccccc2)n1C
not listed: [10]
inactive: all other assays above

CCOCCO
not listed: [9]
inactive: all other assays above

CC(=O)/C=C/C1=C(C)CCCC1(C)C
not listed: [9] | [10]
inactive: all other assays above

NC(=O)N/N=C/c1ccc([N+](=O)[O-])o1
not listed: [9]
inactive: all other assays above

COc1ccc(C(=O)c2ccccc2)c(O)c1
inactive: all assays above

COc1ccccc1O
not listed: [9]
inactive: all other assays above

O=C1OC(c2ccc(O)cc2)(c2ccc(O)cc2)c2ccccc21
not listed: [9] | [10]
inactive: all other assays above

NC(=O)c1ccc([N+](=O)[O-])cc1Cl
inactive: all assays above

Cc1c(N(C)C)c(=O)n(-c2ccccc2)n1C
inactive: all assays above
